Results as given in PubChem BioAssay (Tox21).
A number with no mark means an inactive call. Results filed as inconclusive are left out. Entries that show only a call come without a potency. The source made the active and inactive calls. Unless noted, calls follow the shape of the dose curve; as a rule, active = well fitted curve in the direction sought with a large enough effect in the repeat runs; inconclusive = weak or mixed curves; inactive = no such curve, though single readings can be large; an effect the other way counts as inactive or inconclusive.

Tests used:
[1] = qHTS assay for small molecule agonists of the p53 signaling pathway (AID 651631; calls by dose curve; also: nearly all actives have a fitted effect of over 15% in size)
Method in brief: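 HCT-116 p53RE-bla reporter line, 16 h compound treatment at 37 °C, then fluorescence after 2 h with B/G FRET substrate.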

[2] = qHTS assay for small molecules that induce genotoxicity in human embryonic kidney cells expressing luciferase-tagged ATAD5 (AID 651632); also: nearly all actives have a fitted effect of over 15% in size
Method in brief: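 Increased luciferase signal from ATAD5-tagged reporter cells indicates DNA-damage-driven ATAD5 induction. HEK293T cells are treated for 16 hr at 37C before detection with Amplite.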

[3] = qHTS assay for small molecules that induce genotoxicity in human embryonic kidney cells expressing luciferase-tagged ATAD5 - cell viability (AID 651634; calls by dose curve; also: nearly all actives have a fitted effect of over 25% in size)
Method in brief: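 Cytotoxicity counterscreen in HEK293T cells bearing an ATAD5-luciferase reporter: live-cell protease activity measured by CellTiter-Fluor fluorescence after 15.5 hr compound exposure.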

[4] = qHTS assay for small molecule disruptors of the mitochondrial membrane potential - cell viability (AID 720634; calls by dose curve;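 also: human HepG2 liver cancer cells; series mostly up to about 83 µM; nearly all actives have a fitted effect of over 20% in size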)
Method in brief: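 After overnight attachment at 37 C, HepG2 cells received compound or DMSO vehicle for 1 hr. Viability is then taken from ATP-driven luminescence following a 30 min room-temperature CellTiter-Glo step.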

[5] = qHTS assay to test for compound auto fluorescence at 590 nm (red) in HepG2 cells (AID 720674)
Method in brief: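 1 hr compound incubation on HepG2 cells, 37 C, 5% CO2; plate read ex 540 nm / em 590 nm; intensities reported as Rose Bengal sodium equivalents.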

[6] = qHTS assay to test for compound auto fluorescence at 535 nm (green) in HepG2 cells (AID 720675)
[7] = qHTS assay to test for compound auto fluorescence at 460 nm (blue) in HEK293 cells (AID 720678)
Method in brief: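 Blue read-out at excitation 405 nm and emission 460 nm follows overnight compound exposure of HEK293 cells at 37C in 5% CO2. Activity is given as auto fluorescence equivalency to triamterene.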

[8] = qHTS assay to test for compound auto fluorescence at 590 nm (red) in HEK293 cells (AID 720679)
Method in brief: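 Red channel, Ex/Em 540/590nm; signal expressed as equivalency to Rose Bengal sodium. HEK293, 2,000 cells/well, 10% dialyzed FBS; 23 nL compound pinned after 4-5 hr attachment; overnight 37C/5% CO2 before reading.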

[9] = qHTS assay to test for compound auto fluorescence at 460 nm (blue) in HEK293 cell free culture (AID 720681)
Method in brief: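 Blue fluorescence (Ex 405/Em 460 nm, triamterene-equivalent) was read immediately after pin transfer of compound or DMSO into medium (DMEM, 10% FBS) without cells.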

[10] = qHTS assay to test for compound auto fluorescence at 535 nm (green) in HEK293 cell free culture (AID 720682)
Method in brief: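 Steps: dispense DMEM/10% FBS into empty wells; pin in compound or DMSO; measure fluorescence at 485/535 nm. Values are fluorescein equivalents.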

[11] = qHTS assay to test for compound auto fluorescence at 590 nm (red) in HEK293 cell free culture (AID 720683)
Method in brief: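 Red-channel autofluorescence of compounds in culture medium (DMEM, 10% FBS), no cells, measured at 540/590 nm. Rose Bengal sodium is the reference fluorophore for equivalence.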

[12] = qHTS assay to test for compound auto fluorescence at 590 nm (red) in HepG2 cell free culture (AID 720684)
Method in brief: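 Plate contents were MEM with 10% FBS plus test compound or DMSO, no cells. Fluorescence was recorded with 540 nm excitation and 590 nm emission.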

[13] = qHTS assay to test for compound auto fluorescence at 460 nm (blue) in HepG2 cell free culture (AID 720685)
Method in brief: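 Compound (23 nL) or DMSO pinned into cell-free MEM with 10% FBS; blue fluorescence read at 405/460 nm excitation/emission, expressed as auto-fluorescence equivalency to triamterene.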

[14] = qHTS assay to test for compound auto fluorescence at 535 nm (green) in HepG2 cell free culture (AID 720686)
[15] = qHTS assay to test for compound auto fluorescence at 460 nm (blue) in HepG2 cells (AID 720687)
Method in brief: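 Blue-channel autofluorescence (Ex/Em 405/460 nm, triamterene-equivalent) was measured after 1 hr compound exposure at 37 C, 5% CO2. Cells were HepG2, plated overnight at 37 C in MEM plus 10% FBS.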

[16] = target: Glucocorticoid receptor (Homo sapiens) (UniProt P04150); assay: qHTS assay to identify small molecule agonists of the glucocorticoid receptor (GR) signaling pathway (AID 720691; active = well fitted activation curve with a large enough effect in the signal ratio in the repeat runs, not every such curve was filed as active; the % refers to the signal ratio)
Method in brief: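 Agonist mode in a HeLa line carrying a GRE-controlled beta-lactamase reporter. Compounds act for 18 h at 37 C before a 2 h room-temperature FRET substrate step and fluorescence reading.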

[17] = target: Glucocorticoid receptor (Homo sapiens) (UniProt P04150); assay: qHTS assay to identify small molecule antagonists of the glucocorticoid receptor (GR) signaling pathway (AID 720692; active = well fitted inhibition curve with a large enough effect in the signal ratio in the repeat runs, not every such curve was filed as active; the % refers to the signal ratio)
Method in brief: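 Cells plated, rested 4 h at 37 C/5% CO2; compounds in DMSO pin-transferred; dexamethasone added to 5 nM final; 18 h at 37 C; B/G FRET substrate added, 2 h room temperature; fluorescence measured.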

[18] = qHTS assay to identify small molecule antagonists of the glucocorticoid receptor (GR) signaling pathway - cell viability counter screen (AID 720693); also: nearly all actives have a fitted effect of over 55% in size
[19] = qHTS assay for identifying genotoxic compounds that show differential cytotoxicity against isogenic chicken DT40 cell lines with known DNA damage response pathways - wild type cell line (AID 743012); also: potency is read from the fitted curve at half-maximal effect; nearly all actives have a fitted effect of over 60% in size
Method in brief: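 Cells (DT40 wild type, 300/well) are treated with DMSO-dissolved compounds after a ~0.5 h pre-incubation and kept 40 h at 37 C/5% CO2. Viability is then measured by CellTiter-Glo luminescence following 30 min at room temperature.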

[20] = qHTS assay for identifying genotoxic compounds that show differential cytotoxicity against isogenic chicken DT40 cell lines with known DNA damage response pathways - Rev3 mutant cell line (AID 743014); also: potency is read from the fitted curve at half-maximal effect; nearly all actives have a fitted effect of over 55% in size
[21] = qHTS assay to identify small molecule antagonists of the androgen receptor (AR) signaling pathway - cell viability counter screen (AID 743033; also: nearly all actives have a fitted effect of over 45% in size)
[22] = qHTS assay to identify small molecule antagonists of the androgen receptor (AR) signaling pathway using the MDA cell line - cell viability counter screen (AID 743041; also: nearly all actives have a fitted effect of over 45% in size)
Method in brief: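 R1881-driven MDA-kb2 AR-luc cells, 3,000/well, were dosed with library compounds for 16 h; cell health came from CellTiter-Fluor fluorescence in the reporter wells.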

[23] = test system: thyroid hormone receptor (rat, GH3 cells); assay: qHTS assay to identify small molecule agonists of the thyroid receptor (TR) signaling pathway (AID 743066; calls by dose curve)
[24] = target: Estrogen receptor (Homo sapiens) (UniProt P03372); assay: qHTS assay to identify small molecule antagonists of the estrogen receptor alpha (ER-alpha) signaling pathway (AID 743069; active = well fitted curve in the direction sought with a large enough effect in the signal ratio in the repeat runs, not every such curve was filed as active; the % refers to the signal ratio)
Method in brief: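 Compound effects are measured against 17beta-estradiol stimulation in HEK293 cells with a UAS-controlled beta-lactamase reporter for ER-alpha. Exposure lasts 18 hr at 37C; LiveBLAzer B/G FRET substrate follows for 2 hr at room temperature.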

[25] = qHTS assay to identify small molecule antagonists of the estrogen receptor alpha (ER-alpha) signaling pathway - cell viability counter screen (AID 743074; calls by dose curve;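 also: HEK293 cells carrying ER-alpha-UAS-bla reporter stimulated with 17beta-estradiol; nearly all actives have a fitted effect of over 45% in size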)
[26] = target: Estrogen receptor (Homo sapiens) (UniProt P03372); assay: qHTS assay to identify small molecule agonists of the estrogen receptor alpha (ER-alpha) signaling pathway (AID 743075; calls by dose curve)
[27] = target: Estrogen receptor (Homo sapiens) (UniProt P03372); assay: qHTS assay to identify small molecule agonists of the estrogen receptor alpha (ER-alpha) signaling pathway using the BG1 cell line (AID 743079); also: potency is read from the fitted curve at half-maximal effect; nearly all actives have a fitted effect of over 20% in size
[28] = qHTS assay to identify small molecule antagonists of the estrogen receptor alpha (ER-alpha) signaling pathway using the BG1 cell line (AID 743080; calls by dose curve;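 also: BG1 cells stimulated with 17beta-estradiol alongside compound; series mostly up to about 70 µM; nearly all actives have a fitted effect of over 25% in size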)
Method in brief: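 Luminescence from a 4×ERE-luciferase reporter in BG1-Luc-4E2 cells served as read-out. Cells, pre-cultured 5 days in stripped-serum phenol-red-free medium, were exposed to compound with 17beta-estradiol co-stimulation for 21.5 h at 37 C.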

[29] = qHTS assay to identify small molecule antagonists of the estrogen receptor alpha (ER-alpha) signaling pathway using the BG1 cell line - cell viability counter screen (AID 743081);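 also: compound given together with 17beta-estradiol as the ER stimulus; series mostly up to about 70 µM; nearly all actives have a fitted effect of over 45% in size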
Aromatase (Homo sapiens) = Aromatase (Homo sapiens) (UniProt P11511); assay: qHTS assay to identify aromatase inhibitors (AID 743083); also: series mostly up to about 70 µM; nearly all actives have a fitted effect of over 55% in size
[30] = qHTS assay to identify aromatase inhibitors - cell viability counter screen (AID 743084);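 also: cells stimulated with testosterone during compound exposure; nearly all actives have a fitted effect of over 55% in size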
[31] = target: Aryl hydrocarbon receptor (Homo sapiens) (UniProt P35869); assay: qHTS assay to identify small molecule that activate the aryl hydrocarbon receptor (AhR) signaling pathway (AID 743085);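 also: HG2L7.5c1 human HepG2 liver cells with stably integrated DRE-driven firefly reporter; series mostly up to about 70 µM; nearly all actives have a fitted effect of over 15% in size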
Method in brief: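 Steps: seed HepG2-AhR-luc cells; allow 5 h at 37C; pin-transfer test compound or vehicle; incubate 24 h at 37C; add viability dye (30 min, 37C) and read fluorescence; add luciferase substrate (30 min, RT) and read luminescence.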

[32] = qHTS assay to identify small molecule that activate the aryl hydrocarbon receptor (AhR) signaling pathway - cell viability counter screen (AID 743086)
Method in brief: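 Cytotoxicity counter screen: CellTiter-Fluor signal (30 min, 37 C) in 4000 HepG2 cells/well carrying the DRE-luciferase reporter, following 24 h compound exposure at 37 C.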

[33] = target: Peroxisome proliferator-activated receptor gamma (Homo sapiens) (UniProt P37231); assay: qHTS assay to identify small molecule agonists of the peroxisome proliferator-activated receptor gamma (PPARg) signaling pathway (AID 743094; active = well fitted activation curve with a large enough effect in the signal ratio in the repeat runs, not every such curve was filed as active; the % refers to the signal ratio)
Method in brief: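 Quantitative HTS agonist mode: stable HEK293H line with UAS-beta-lactamase reporter under PPARg control, 17 h compound exposure at 37C, fluorescence after 1 h FRET substrate loading at room temperature.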

[34] = qHTS assay to identify small molecule antagonists of the estrogen related receptor (ERR) signaling pathway - cell viability counter screen (AID 1224818);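 also: series mostly up to about 46 µM; viability measured after 17.5 h of compound exposure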
Method in brief: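 Cells carrying the ERR pathway reporter were seeded and incubated for 6 hours before compound addition. After a 17.5-hour exposure at 37 C, live-cell protease activity was measured by CellTiter-Fluor fluorescence following 30 minutes of incubation.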

[35] = test system: estrogen-related receptor alpha (ERRalpha) with PGC-1alpha coactivator, human; assay: qHTS assay to identify small molecule antagonists of the estrogen related receptor signaling pathway with the pleiotropic PPARgamma coactivator (PGC) (AID 1224821; calls by dose curve;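 also: series mostly up to about 46 µM; lower luminescence signal means antagonism of PGC/ERR signalling; nearly all actives have a fitted effect of over 50% in size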)
Method in brief: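 Quantitative HTS for antagonism: PGC/ERR cells received compounds after 6 h attachment and were incubated 18 h at 37 C, with luminescence (One-Glo) as the endpoint.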

[36] = qHTS assay to identify small molecule antagonists of the estrogen related receptor signaling pathway with the pleiotropic PPARgamma coactivator (PGC) cell viability counter screen (AID 1224822;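 also: series mostly up to about 46 µM; viability read after 17.5 h compound exposure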)
Method in brief: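 Seed PGC/ERR cells (2,000/well); incubate 6 h at 37 C/5% CO2; pin-transfer compounds in DMSO; incubate 17.5 h at 37 C; add CellTiter-Fluor; after 30 min read fluorescence.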

[37] = qHTS assay to identify small molecule agonists of the estrogen related receptor signaling pathway with the pleiotropic PPARgamma coactivator (PGC) (AID 1224823)
Method in brief: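 Cell-based luciferase assay in the NTP-supplied PGC/ERR line, 2,000 cells/well; 18 h compound exposure at 37 C, luminescence after One-Glo.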

[38] = target: Nuclear receptor subfamily 1 group I member 2 (Rattus norvegicus) (UniProt Q9R1A7); assay: Rat pregnane X receptor (rPXR) activation by small molecules, qHTS assay (AID 1346983); conditions: rPXR luciferase reporter cells, One-Glo luminescence, 24 h; max activation: active compounds read high; also: nearly all actives have a fitted effect of over 20% in size
Method in brief: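 Luminescent readout (One-Glo luciferase, 30 min room temperature) followed 24 hr compound treatment at 37 C of rPXR cells plated 2,000 per well and preincubated 5hr; qHTS format with compounds delivered in DMSO.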

[39] = target: Nuclear receptor subfamily 1 group I member 2 (Homo sapiens) (UniProt O75469); assay: CYP3A4 induction through human pregnane X receptor (PXR) by small molecules, qHTS assay (AID 1346984); also: nearly all actives have a fitted effect of over 40% in size
Method in brief: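 Steps: seed DPX-2 cells, 5 hr at 37C; pin-transfer compounds; 24 hr at 37C; add Luciferin-IPA (3uM final), 3 hr at 37C; add One-Glo, 30 min RT; read luminescence.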

Sequence of Estrogen receptor (Homo sapiens) (P03372 whole entry, looked up): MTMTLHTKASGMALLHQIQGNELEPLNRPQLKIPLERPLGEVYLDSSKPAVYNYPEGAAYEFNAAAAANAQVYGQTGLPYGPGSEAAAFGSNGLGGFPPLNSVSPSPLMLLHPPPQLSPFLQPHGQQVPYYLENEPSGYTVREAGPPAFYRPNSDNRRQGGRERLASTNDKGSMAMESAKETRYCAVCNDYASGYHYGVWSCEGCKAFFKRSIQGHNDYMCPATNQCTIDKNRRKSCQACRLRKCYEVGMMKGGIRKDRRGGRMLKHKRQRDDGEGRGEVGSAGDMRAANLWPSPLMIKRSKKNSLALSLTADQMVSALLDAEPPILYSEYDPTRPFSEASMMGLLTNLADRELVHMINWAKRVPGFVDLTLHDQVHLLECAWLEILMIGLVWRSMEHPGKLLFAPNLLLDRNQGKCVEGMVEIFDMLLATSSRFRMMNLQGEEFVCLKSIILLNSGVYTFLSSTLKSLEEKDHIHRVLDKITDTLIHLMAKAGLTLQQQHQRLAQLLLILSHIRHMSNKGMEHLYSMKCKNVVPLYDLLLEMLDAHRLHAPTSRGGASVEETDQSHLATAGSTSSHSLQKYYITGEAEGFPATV
Sequence of Glucocorticoid receptor (Homo sapiens) (P04150 whole entry, looked up): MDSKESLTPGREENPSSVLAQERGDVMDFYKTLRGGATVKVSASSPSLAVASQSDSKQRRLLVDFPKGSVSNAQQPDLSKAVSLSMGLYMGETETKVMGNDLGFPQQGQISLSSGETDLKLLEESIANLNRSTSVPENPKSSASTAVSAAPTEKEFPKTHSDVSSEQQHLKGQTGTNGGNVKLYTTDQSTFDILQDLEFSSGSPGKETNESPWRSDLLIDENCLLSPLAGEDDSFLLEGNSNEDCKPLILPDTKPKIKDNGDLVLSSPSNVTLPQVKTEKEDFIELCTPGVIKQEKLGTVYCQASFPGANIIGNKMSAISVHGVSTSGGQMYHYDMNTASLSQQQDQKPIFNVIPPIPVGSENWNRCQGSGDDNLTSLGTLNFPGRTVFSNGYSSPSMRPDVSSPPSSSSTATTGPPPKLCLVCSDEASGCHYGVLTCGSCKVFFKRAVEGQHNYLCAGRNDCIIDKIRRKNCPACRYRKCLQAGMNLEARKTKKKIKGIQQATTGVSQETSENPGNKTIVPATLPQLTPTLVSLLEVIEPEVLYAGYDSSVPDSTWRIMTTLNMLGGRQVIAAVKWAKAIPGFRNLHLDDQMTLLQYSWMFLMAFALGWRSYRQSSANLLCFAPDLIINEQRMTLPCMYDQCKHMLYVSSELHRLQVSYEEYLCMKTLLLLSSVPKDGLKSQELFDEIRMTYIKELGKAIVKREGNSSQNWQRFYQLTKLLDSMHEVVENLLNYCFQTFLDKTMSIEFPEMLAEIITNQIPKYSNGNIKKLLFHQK
Sequence of Aryl hydrocarbon receptor (Homo sapiens) (P35869 whole entry, looked up): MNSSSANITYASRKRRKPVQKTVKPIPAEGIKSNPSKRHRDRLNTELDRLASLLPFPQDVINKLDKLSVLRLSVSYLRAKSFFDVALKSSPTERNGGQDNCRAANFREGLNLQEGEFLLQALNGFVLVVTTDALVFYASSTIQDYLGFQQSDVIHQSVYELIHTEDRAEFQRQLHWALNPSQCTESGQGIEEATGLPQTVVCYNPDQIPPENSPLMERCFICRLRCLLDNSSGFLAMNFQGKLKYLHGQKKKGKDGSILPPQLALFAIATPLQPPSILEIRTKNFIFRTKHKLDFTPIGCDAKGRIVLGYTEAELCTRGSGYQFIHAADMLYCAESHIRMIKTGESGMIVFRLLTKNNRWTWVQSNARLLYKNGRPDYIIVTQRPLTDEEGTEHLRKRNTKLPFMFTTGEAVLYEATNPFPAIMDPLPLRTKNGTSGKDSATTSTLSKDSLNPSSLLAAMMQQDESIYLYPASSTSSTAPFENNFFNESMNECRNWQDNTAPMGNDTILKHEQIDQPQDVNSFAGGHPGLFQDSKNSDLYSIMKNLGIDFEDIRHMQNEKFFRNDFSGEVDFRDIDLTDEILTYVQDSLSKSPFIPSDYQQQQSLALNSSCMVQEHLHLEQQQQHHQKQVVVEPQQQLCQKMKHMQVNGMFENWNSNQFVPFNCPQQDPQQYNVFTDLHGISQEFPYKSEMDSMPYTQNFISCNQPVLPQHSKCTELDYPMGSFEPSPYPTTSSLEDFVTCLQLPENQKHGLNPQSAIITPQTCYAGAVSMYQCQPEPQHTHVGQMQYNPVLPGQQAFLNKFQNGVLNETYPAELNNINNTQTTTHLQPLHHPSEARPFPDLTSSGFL
Sequence of Nuclear receptor subfamily 1 group I member 2 (Rattus norvegicus) (Q9R1A7 whole entry, looked up): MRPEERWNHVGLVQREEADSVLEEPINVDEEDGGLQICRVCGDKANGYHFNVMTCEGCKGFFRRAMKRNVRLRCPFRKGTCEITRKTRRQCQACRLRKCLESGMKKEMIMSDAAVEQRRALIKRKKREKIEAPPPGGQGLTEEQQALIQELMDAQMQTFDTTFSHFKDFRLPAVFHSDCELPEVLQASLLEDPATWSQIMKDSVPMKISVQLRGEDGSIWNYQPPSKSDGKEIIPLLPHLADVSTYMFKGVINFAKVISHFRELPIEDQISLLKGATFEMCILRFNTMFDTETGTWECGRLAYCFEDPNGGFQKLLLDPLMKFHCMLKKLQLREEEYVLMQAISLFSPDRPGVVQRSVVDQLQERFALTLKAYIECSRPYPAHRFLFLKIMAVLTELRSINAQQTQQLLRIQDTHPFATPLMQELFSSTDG
Sequence of Peroxisome proliferator-activated receptor gamma (Homo sapiens) (P37231 whole entry, looked up): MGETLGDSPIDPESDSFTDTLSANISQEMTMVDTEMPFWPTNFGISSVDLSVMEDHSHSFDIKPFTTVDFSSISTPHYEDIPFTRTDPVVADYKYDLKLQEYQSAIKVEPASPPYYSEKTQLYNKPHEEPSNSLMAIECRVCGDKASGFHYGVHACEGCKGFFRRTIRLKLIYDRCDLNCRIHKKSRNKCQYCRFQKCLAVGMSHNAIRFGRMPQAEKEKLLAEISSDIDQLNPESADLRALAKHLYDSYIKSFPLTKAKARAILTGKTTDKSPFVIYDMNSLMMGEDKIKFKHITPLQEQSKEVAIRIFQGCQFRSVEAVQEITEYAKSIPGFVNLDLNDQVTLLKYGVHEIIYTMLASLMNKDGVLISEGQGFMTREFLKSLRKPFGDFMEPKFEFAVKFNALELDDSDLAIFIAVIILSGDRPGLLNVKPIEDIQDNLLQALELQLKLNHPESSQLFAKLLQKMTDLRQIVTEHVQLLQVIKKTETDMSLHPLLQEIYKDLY
Sequence of Aromatase (Homo sapiens) (P11511 whole entry, looked up): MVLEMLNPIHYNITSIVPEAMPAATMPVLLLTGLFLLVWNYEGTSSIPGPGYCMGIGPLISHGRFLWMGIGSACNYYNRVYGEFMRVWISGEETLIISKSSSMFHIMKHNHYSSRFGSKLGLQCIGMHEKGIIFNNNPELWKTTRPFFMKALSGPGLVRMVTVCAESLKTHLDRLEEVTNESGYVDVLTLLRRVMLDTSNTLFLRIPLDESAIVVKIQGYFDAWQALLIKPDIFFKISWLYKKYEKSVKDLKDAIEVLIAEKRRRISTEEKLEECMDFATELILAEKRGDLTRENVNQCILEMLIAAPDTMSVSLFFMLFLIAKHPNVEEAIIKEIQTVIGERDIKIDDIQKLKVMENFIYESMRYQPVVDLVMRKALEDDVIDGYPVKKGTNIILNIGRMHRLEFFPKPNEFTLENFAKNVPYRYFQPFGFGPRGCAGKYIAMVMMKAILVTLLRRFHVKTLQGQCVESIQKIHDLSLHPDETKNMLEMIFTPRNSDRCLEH

Question: Which Potency [1] does the source give for `CC(C)NC(C)Cc1ccc(I)cc1` (stereo not given) here?
Answer: inactive

Question: What about the Potency [2] of the same compound?
Answer: inactive

Question: What about the Potency [3] of the same compound?
Answer: inactive

Question: And the Potency [4]?
Answer: inactive

Question: What about the outcome [5] of the same compound?
Answer: inactive

Question: And the Potency [6]?
Answer: inactive

Question: And the Potency [7]?
Answer: inactive

Question: And the outcome [8]?
Answer: inactive

Question: And the Potency [9]?
Answer: inactive

Question: What about the Potency [10] of the same compound?
Answer: inactive

Question: And the outcome [11]?
Answer: inactive

Question: And the outcome [12]?
Answer: inactive

Question: And the Potency [13]?
Answer: inactive

Question: What about the Potency [14] of the same compound?
Answer: inactive

Question: And the Potency [15]?
Answer: inactive

Question: What about the Potency [16] of the same compound?
Answer: inactive

Question: What about the Potency [17] of the same compound?
Answer: inactive

Question: And the Potency [18]?
Answer: inactive

Question: What about the Potency [19] of the same compound?
Answer: 26.6 µM (active)

Question: What about the Potency [20] of the same compound?
Answer: 1.68 µM (active)

Question: What about the Potency [21] of the same compound?
Answer: inactive

Question: What about the Potency [22] of the same compound?
Answer: inactive

Question: What about the Potency [23] of the same compound?
Answer: inactive

Question: What about the Potency [24] of the same compound?
Answer: inactive

Question: What about the Potency [25] of the same compound?
Answer: inactive

Question: And the Potency [26]?
Answer: inactive

Question: What about the Potency [27] of the same compound?
Answer: 21.1 µM (active)

Question: And the Potency [28]?
Answer: inactive

Question: And the Potency [29]?
Answer: inactive

Question: What about the Potency (Aromatase (Homo sapiens)) of the same compound?
Answer: inactive

Question: And the Potency [30]?
Answer: inactive

Question: And the Potency [31]?
Answer: inactive

Question: And the Potency [32]?
Answer: inactive

Question: What about the Potency [33] of the same compound?
Answer: inactive

Question: What about the Potency [34] of the same compound?
Answer: inactive

Question: And the Potency [35]?
Answer: inactive

Question: What about the Potency [36] of the same compound?
Answer: inactive

Question: What about the Potency [37] of the same compound?
Answer: inactive

Question: What about the max activation [38] of the same compound?
Answer: -3.06%

Question: What about the Potency [39] of the same compound?
Answer: inactive
